# Reference: PubChem BioAssay AID1220 (Sanford-Burnham Center for Chemical Genomics, 2008)
# Screen size: about 190,000 compounds; about 1,300 (0.68%) were called active. The sample as a whole holds a higher share of actives than the screen did. A number with no mark means an inactive call. Cut-off read from the data, not from the text of the source: active = inhibition above about 50%; inactive = the rest.
# Target: Mannose-6-phosphate isomerase (Homo sapiens) (UniProt P34949)
# Experiment: human PMI inhibitors, high substrate, primary screen, biochemical, fluorescence intensity, high mannose 6-phosphate (AID 1220)
# Conditions: recombinant PMI enzyme, coupled fluorescence intensity; at 20 µM; stronger effect = higher value
# Mannose-6-phosphate isomerase (Homo sapiens), sequence (P34949 whole entry, looked up): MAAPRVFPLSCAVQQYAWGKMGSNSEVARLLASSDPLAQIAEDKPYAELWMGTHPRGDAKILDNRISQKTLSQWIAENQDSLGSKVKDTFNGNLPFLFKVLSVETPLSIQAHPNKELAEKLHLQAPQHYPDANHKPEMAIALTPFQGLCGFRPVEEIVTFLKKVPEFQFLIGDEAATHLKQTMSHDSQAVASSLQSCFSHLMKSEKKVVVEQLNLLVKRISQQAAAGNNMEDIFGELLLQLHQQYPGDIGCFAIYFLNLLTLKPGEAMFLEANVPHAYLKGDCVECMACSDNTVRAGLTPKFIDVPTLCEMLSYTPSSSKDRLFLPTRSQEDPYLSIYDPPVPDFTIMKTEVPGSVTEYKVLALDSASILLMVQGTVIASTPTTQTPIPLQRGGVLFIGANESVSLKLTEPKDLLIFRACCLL
row,Compound,inhibition
1,O=C(Nc1ccc(N2CCCCCC2)cc1)c1ccccc1Cl,27.3%
2,O=C(N/N=C/c1c(O)ccc2ccccc12)c1cccc(C(F)(F)F)c1,8.4%
3,CC(Sc1nc(NCc2ccccc2)nc(N2CCOCC2)n1)C(=O)Nc1ccccc1 (stereo not drawn),12.4%
4,CN(C)CCCN(C(=O)CCOc1ccccc1)c1nc2c(F)cccc2s1,54.4% (active)
5,CCOC(=O)C1CCN(c2cc(=O)n(-c3ccccc3Cl)c(=O)[nH]2)CC1,-1.4%
6,COC(=O)c1ccc2c(=O)n(CC3CCCO3)c(SCC(=O)NCCc3ccc(S(N)(=O)=O)cc3)nc2c1 (stereo not drawn),-2.9%
7,CCOc1cc(/C=C2\C(=O)N(Cc3ccc(C)cc3)C(C)=C2C(=O)OC)ccc1O,53.3% (active)
8,CC1CCCN(C(=S)SCC(=O)O)C1 (stereo not drawn),0.2%
9,CS(=O)(=O)N1CCC(Oc2ccccc2C(=O)NC(C2CC2)C2CC2)CC1,2.8%
10,O=S(=O)(Nc1nc2ccccc2nc1Cl)c1ccc2ccccc2c1,60.1% (active)
11,CCOC(=O)c1ccccc1NC(=O)CSc1ccccc1,-10.2%
12,O=C(C/C=N/OCc1ccc(F)cc1Cl)c1cnc(-c2ccccc2)s1,-2.1%
13,Cc1ccc(N2CSC3=C(C#N)C(c4cccs4)CC(=O)N3C2)cc1 (stereo not drawn),-74.9%
14,CN1C(=O)c2cccc3c(S(=O)(=O)NCc4ccco4)ccc1c23,1.8%
15,CN(C)S(=O)(=O)c1cc(NC(=O)Cn2ccsc2=N)ccc1Cl,-0.6%
16,CN(C)C=Nc1ncc2c3ccccc3n(CCN(C)C)c2c1C#N,17.9%
17,COc1ccc(CC(NC(C)=O)C(=O)NC2CCN(S(=O)(=O)c3ccccc3)CC2)cc1OC (stereo not drawn),4.4%
18,Cc1ccc(O)c(C=Nc2cc(C)ccc2O)c1,23.3%
19,Cc1ccc(-c2csc(NC(=O)COc3ccc(N(C)S(=O)(=O)c4ccc(C)cc4)cc3)n2)cc1,8.1%
20,COc1ccc2c(c1)CCc1sc(NC(=O)c3ccco3)nc1-2,60.6% (active)
21,O=C(COc1ccccc1)N(Cc1cc2ccccc2[nH]c1=O)CC1CCCO1 (stereo not drawn),0.7%
22,O=C(Oc1ccc2ccc(=O)oc2c1)C1CCCCC1,-2.5%
23,COc1ccc(N=Cc2sc3ccccc3c2Cl)cc1,1.8%
24,C/C(=C\C(=O)N1CCc2ccccc21)C(=O)O,61.3% (active)
25,Cc1cc(C)nc(NS(=O)(=O)c2ccc(NC(=O)CN3C(=O)C4CC=CCC4C3=O)cc2)n1 (stereo not drawn),-7.4%

row,Compound,inhibition
1,COc1ccccc1-n1c(=O)c(C#N)c(-c2ccc([N+](=O)[O-])cc2)c2cc(C(=O)c3cc(F)ccc3O)cnc21,14.2%
2,COc1ccc(/C=N/NS(=O)(=O)c2ccc(C)cc2)cc1OC(=O)c1ccc(C)cc1,-3.5%
3,COC(=O)c1cc(C(=O)OC)cc(-n2c(C)cc(C(=O)COC(=O)CNS(=O)(=O)c3ccc(C)cc3)c2C)c1,6.4%
4,O=C(CCN1C(=O)c2ccccc2C1=O)N(CCO)Cc1ccccc1,0.1%
5,COc1ccc(/C=N/Nc2nc(N3CCCC3)nc(N3CCCC3)n2)c(OC)c1OC,4%
6,Brc1ccc2[nH]ncc2c1,-2.5%
7,O=C(Nc1cccc2ncccc12)c1ccc(-c2ccc(Br)cc2)o1,40.4%
8,C=CCn1c(C(C)NC(=O)c2ccccc2C)n[nH]c1=S (stereo not drawn),2.2%
9,CC(=O)NC(c1ccccc1)c1cc([N+](=O)[O-])c2cccnc2c1O (stereo not drawn),58% (active)
10,COC(=O)CN1C(=O)S/C(=C/c2ccc(N3CCCCC3)o2)C1=O,46%
11,Cc1ccccc1NC(=S)Nc1ccc2cn[nH]c2c1,61.3% (active)
12,CC(=O)c1ccccc1OC(=O)CCN1C(=O)C2C3C=CC(C4CC34)C2C1=O (stereo not drawn),59.3% (active)
13,COC(=O)C1=C(C)N(Cc2ccc(C)cc2)C(=O)/C1=C\c1ccc(O)c(OC)c1,58.7% (active)
14,S=C(NCCN1CCOCC1)N/N=C/c1ccccc1,3.7%
15,COc1ccc2c(c1)CC/C(=C/c1cc(OC)c(OC)c(OC)c1)C2=O,52.2% (active)
16,Cc1ccccc1NC(=O)c1c2c(nc3ccccc13)CCC2,-4.6%
17,COC(=O)N/N=C/c1cc(Cl)c(OCc2ccc(F)cc2)c(OC)c1,-6.1%
18,COc1cccc(CNCc2cccnc2)c1OCc1ccccc1,-2%
19,Cc1cc(=O)c2ccccc2s1,0.5%
20,S=C(NCCc1ccccc1)Nc1ccc(Nc2ccccc2)cc1,0%
21,Oc1c(Br)cc2oc3c(c2c1CNCc1ccccc1)CCCC3,2.3%
22,COc1ccc(N2C(=O)C(Cl)=C(N(CCO)Cc3ccccc3)C2=O)cc1,3.2%
23,CCN(CC)c1ccc(NS(=O)(=O)c2ccc3c(c2)oc(=O)n3C)c(C)c1,23.7%
24,CNc1ccc(/C=C(\C#N)c2ccccn2)cc1[N+](=O)[O-],-3.1%
25,Cc1cc(N)c2ccccc2n1,5.5%

row,Compound,inhibition
1,Cc1cccc(C(C)C)c1NC(=O)C1CN(S(=O)(=O)c2ccccc2)CCN1S(=O)(=O)c1ccccc1 (stereo not drawn),1.2%
2,COCCNC(=O)/C(C#N)=C/c1cc(C)n(C2CCCCC2)c1C,-6.4%
3,O=C1c2ccccc2-c2onc3ccc(NCc4ccco4)c1c23,58.1% (active)
4,COc1cc2c(cc1O)CC[n+]1cc3c(OC)c(OC)ccc3cc1-2,39.9%
5,Cc1cc(N2CCN(C)CC2)nc2ccc(NC(=S)N3CCN(c4ccc(Cl)cc4)CC3)cc12,41.7%
6,CCOC(=O)c1cc2c(ccn2C)n1CC(=O)N1C(C)CCCC1C (stereo not drawn),52% (active)
7,N#C/C(=C1/CCCCCN1)c1nnc2n1CCCCC2,-3.4%
8,CCOc1cc(NC(=S)NCC2CCCO2)c(OCC)cc1NC(=O)c1ccccc1 (stereo not drawn),17.7%
9,CC1Cc2cc(/C(O)=C3/C(=O)C(=O)N(CCCn4ccnc4)C3c3ccncc3)ccc2O1 (stereo not drawn),-10.1%
10,Cc1cc(C)c2c(N)c(C(=O)NNC(=O)c3ccccc3)sc2n1,2.3%
11,CCN(CC)c1nc(N)c2c(N)nc3c(c2c1C#N)CC(c1ccccc1)O3 (stereo not drawn),31.2%
12,O=C(NC1CCCCC1)C(c1cc2c(cc1[N+](=O)[O-])OCO2)N1CCCCC1 (stereo not drawn),46.3%
13,COc1ccc(O)c(C=Nc2cc(C)on2)c1,23.9%
14,Cc1ccc2[nH]c3c(c2c1)CCNC3=O,-5.2%
15,CCN(CC)c1ccc(/C=N/Nc2ccccc2)c(O)c1,-21.9%
16,COc1cccc(CN2CCN(Cc3[nH]c4ccccc4c3C)CC2CCO)c1 (stereo not drawn),-0.2%
17,Cc1ccc(-n2c(=O)c3ccccc3n(CC(=O)NCc3ccco3)c2=O)cc1,-5.8%
18,CCCC(=O)c1ccc(N2CCN(C(=O)c3ccc(Br)cc3)CC2)c(F)c1,-2.3%
19,COc1ccccc1Oc1ccc2c(c1)C(=O)N(c1ccc(Br)c3cccnc13)C2=O,8.4%
20,N#Cc1ccc(NC(=O)CN2C(=O)NC(Cc3ccccc3)C2=O)cc1 (stereo not drawn),3.6%
21,CCCCn1c(NCc2ccccc2NS(=O)(=O)c2ccc(C)cc2)nc2ccccc21,15.2%
22,CCOC(=O)c1c2c3c(cccc3[nH]c1=O)C(=O)c1ccccc1-2,-30.6%
23,O=[N+]([O-])c1c(NCCO)cc(N2CCN(Cc3ccc4c(c3)OCO4)CC2)c2nonc12,49.1%
24,CCOc1ccc2[nH]c(=S)[nH]c2c1,20.7%
25,COC1(NC(=O)c2ccccc2)C(C)=CC(=O)C=C1C,6.7%

row,Compound,inhibition
1,CCN(CC)c1ccc(NC2=C(Cl)C(=O)c3ccccc3C2=O)cc1,56.9% (active)
2,CC1CCCN(c2cc(N(C)CCO)c([N+](=O)[O-])c3nonc23)C1 (stereo not drawn),18%
3,CC(C)(C)n1nnnc1SCC(=O)Nc1nn(-c2ccccc2)nc1C(N)=O,0.7%
4,COc1cccc(CNc2ccc(F)c(Cl)c2)c1OC,-11%
5,CCOc1cc(C(c2c(C)[nH][nH]c2=O)c2c(C)[nH][nH]c2=O)ccc1O,49.7%
6,Cc1cc(=O)oc2cc(OCC(O)CN3CCN(c4ccc(F)cc4)CC3)ccc12 (stereo not drawn),7.1%
7,COc1ccc(CNc2ccc(C)c(C)c2)cc1,9.2%
8,O=C(OCc1c(F)cccc1Cl)c1cnccn1,11.3%
9,C=CCc1cc(/C=C/c2nc(O)c([N+](=O)[O-])c(=O)[nH]2)cc(OC)c1O,68.9% (active)
10,CC(c1ccccc1)n1cc(C(=O)NCCN2CCOCC2)nn1 (stereo not drawn),-7.2%
11,CCN1CCCn2c1nc1c2c(=O)n(C)c(=O)n1C,-4.6%
12,CCCCOC(=O)c1ccc(Nc2ccc([N+](=O)[O-])cn2)cc1,-10.3%
13,O=C(CNc1ccccc1)NNC1=NCCC1,14.8%
14,CC(OC(=O)c1cccnc1)C(=O)Nc1ccc2c(c1)OCO2 (stereo not drawn),2.7%
15,O=C(N/N=C/c1ccc(-c2ccccc2[N+](=O)[O-])o1)[C@H]1C[C@@H]1c1ccccc1,63.4% (active)
16,COc1ccccc1/C=N/Nc1nncc2ccccc12,-1.9%
17,Cc1cccc(N=Cc2[nH]c3ccc(Br)c(Cl)c3c2O)c1,-1.9%
18,CN(c1ccc(O)cc1)c1nc(-c2ccccc2)cs1,25.1%
19,O=C(Cc1c(F)cccc1Cl)N1CCOCC1,-13.4%
20,CCOC(=O)/C(C(=O)Nc1ccc(Br)cc1)=C1/NC(C)(C)Cc2ccccc21,3.4%
21,COc1ccc(C2=NN(c3nc(C)cc(C)n3)C(=O)C2)cc1,51.6% (active)
22,CCCN1C(=O)/C(=C/C=C2\N(CC)c3ccccc3C2(C)C)SC1=S,10.7%
23,O=C(COc1ccccc1[N+](=O)[O-])NNC(=O)Nc1cccc2ccccc12,59.8% (active)
